MITF act: activators of MITF-driven TRPM1 promoter activity in SK-MEL-5 cells. SK-MEL-5 TRPM1-promoter luciferase, 24 h; % of positive control, neutral wells = 0. actives 0.75% (n = 300,000). AID 588334. activation, % at 12.5 µM;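 active = mean activation of at least 80% with every replicate also reaching 80%; inconclusive = mean reaches 80% but some replicate falls short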;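 note: 0% = neutral control wells and 100% = parthenolide positive control wells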
Wnt act: activates Wnt/beta-catenin signaling in a reporter cell assay. activator, plate reader. activation, % at 9.35 µM. actives 1.2% (n = 300,000); in the data active = activation above about 30%, passing the limit was not always enough; inconclusive = no clear call, values can overlap the other calls;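 note: 0% = neutral control wells and 100% = positive control wells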
HSF-1 act: increases HSF-1 driven luciferase reporter signal; AID 504408; activation, % at 9 µM; actives 1.7% (n = 300,000); NIH3T3-HGL HSF-1 luciferase reporter, MG132, 8 h; 100% = twice DMSO control signal;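 active = mean replicate activation of at least 50% with a set share of replicates each reaching 50%; inconclusive = only one of those two conditions met; inactive = mean below 50% and too few replicates reaching it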;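 note: 0% = median of the neutral control wells and 100% = twice that signal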
HSF1 inh: HSF1 inhibition. AID 2098. NIH3T3-HGL HSE-luciferase, MG132-induced, luminescence 8 h; stronger effect = lower value. actives 0.77% (n = 300,000). activity change, negative = inhibition, % at 7.5 µM (by protocol);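 active = more than half of replicate wells show activity change below -50%, luminescence cut by over half; inconclusive = some wells, but at most half, below -50%; inactive = no replicate well below -50%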;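 note: luciferase reports HSF-1 transcriptional activity via heat shock element; 0% = median of DMSO wells and -100% = zero luminescence signal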
SMARCA2 act: SMARCA2 function activation, primary screen | MG213 cells, MMTV-luciferase reporter, dexamethasone, overnight | activation, % at 9.1 µM | actives 1% (n = 370,000) | AID 652017; in the data active = activation above about 7.8%;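 note: 0% = vehicle wells and 100% = reference activator wells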
esBAF inh: SWI/SNF esBAF complex inhibition; mouse ES cells, Bmi1-luciferase knock-in reporter, 24 h; 100% = twice the neutral-well signal; reporter increase, % at 12.5 µM; actives 2% (n = 350,000); AID 602393; in the data active = activation above about 40%; inconclusive = no clear call, values can overlap the other calls;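 note: 0% = median of the plate's neutral control wells and 100% = double that signal; a rise in the Bmi1 reporter signal indicates esBAF inhibition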
* = called active by the depositor. Most compounds without a hit are left out; they make up all but 4.3% or so of the library.

What do the screens show for `COc1cccc(NC(=O)c2oc3ccccc3c2NC(C)=O)c1`?
MITF act: 68; Wnt act: 14; HSF-1 act: -4; HSF1 inh: -4; esBAF inh: 32

What do the screens show for `CSc1nc2ccc(NC(=O)NC(=O)c3c(F)cccc3F)cc2s1`?
Wnt act: 15; HSF-1 act: 37; HSF1 inh: 4; SMARCA2 act: 3

How did CO[C@@H]1CN(C)C(=O)c2cc(NC(C)=O)ccc2OC[C@H](C)N(Cc2ccccn2)C[C@@H]1C do in these assays?
esBAF inh: 0

How did C[C@@H]1CN([C@H](C)CO)C(=O)c2cc(C#Cc3cccc(F)c3)cnc2O[C@H]1CN(C)C(=O)c1ccccc1F do in these assays?
esBAF inh: -6

Results for Cn1nnc2c[n+](CC(=O)c3ccc(Cl)cc3)cc(Br)c21 ?
Wnt act: 2; HSF-1 act: 12; HSF1 inh: 8; SMARCA2 act: 1

Results for COc1ccc(S(=O)(=O)N(C)C[C@H]2Oc3ccc(NC(=O)Nc4cccc5ccccc45)cc3CC(=O)N([C@H](C)CO)C[C@H]2C)cc1 ?
esBAF inh: 0

Results for Cc1ccc(-c2csc3nc[nH]c(=O)c23)cc1 ?
MITF act: 5; Wnt act: 1; HSF-1 act: 8; HSF1 inh: -4; SMARCA2 act: -3; esBAF inh: 9

What do the screens show for `Cc1nc2c(ccc3nc(NC(=O)C4CC4)sc32)s1`?
MITF act: -20; Wnt act: 5; HSF-1 act: 25; HSF1 inh: -3; SMARCA2 act: 0; esBAF inh: 68*

What do the screens show for `COCC(=O)OCc1cc2cccc(C)c2[nH]c1=O`?
MITF act: 3; Wnt act: 42*; HSF-1 act: 5; HSF1 inh: -8; SMARCA2 act: -5

Results for O=C1C2C3C=CC(CO)(O3)C2C(=O)N1c1ccc(-c2ccccc2)cc1 (stereo not given) ?
HSF-1 act: 47; HSF1 inh: 35

Results for CCCC(=O)Nc1ccc2c(c1)OC[C@H](C)N(C(=O)c1ccccc1F)C[C@@H](C)[C@@H](OC)CN(C)C2=O ?
esBAF inh: -1

What do the screens show for `CCCNC(=O)N1C[C@H]2[C@@H](c3ccccc31)[C@H](CO)N2C(=O)NCCC`?
esBAF inh: -1

What do the screens show for `O=c1sc2ccccc2n1CCCOc1ccccc1`?
MITF act: 52; Wnt act: 71*; HSF-1 act: 17; HSF1 inh: 25; SMARCA2 act: 7; esBAF inh: 81*

How did COC(=O)c1ccc(NC(=O)c2cc3sccc3n2C)cc1 do in these assays?
MITF act: 30; Wnt act: 19; HSF-1 act: -1; HSF1 inh: 7; SMARCA2 act: 6; esBAF inh: 55*

What do the screens show for `COc1ccc2nc(NC(=O)c3ccccc3O)sc2c1`?
MITF act: 88*; Wnt act: 38*; HSF-1 act: 103*; HSF1 inh: 69; SMARCA2 act: 3; esBAF inh: 8

What do the screens show for `ONC(=Nc1ccc(Cl)cc1)c1ccc(Cl)cc1`?
MITF act: -1; Wnt act: 11; HSF-1 act: 55*; HSF1 inh: 29; SMARCA2 act: 0; esBAF inh: 9

Results for Cc1csc2nc(CSc3ccc(Cl)cc3)cn12 ?
MITF act: 92*; HSF-1 act: 67*; HSF1 inh: 72

What do the screens show for `COC(=O)c1ccc(OC(=O)CCN2C(=O)C3CCCCC3C2=O)cc1` (stereo not given)?
MITF act: -10; Wnt act: 15; HSF-1 act: 61*; HSF1 inh: 25; SMARCA2 act: -1; esBAF inh: -5

How did Cc1ccc(S(=O)(=O)CCc2nc3ccccc3[nH]2)cc1 do in these assays?
MITF act: -18; Wnt act: 1; HSF-1 act: -12; HSF1 inh: 0; SMARCA2 act: -1; esBAF inh: 3

Screening data as filed in PubChem BioAssay.
